8 compounds from PubChem BioAssay (NCI) can be followed below.

Some test systems named below: SK-MEL-2 melanoma; EKVX NSCLC; UO-31 renal; TK-10 renal; ACHN renal; CAKI-1 renal; A498 renal; CCRF-CEM leukemia; MOLT-4 leukemia; SR leukemia; RPMI-8226 leukemia; OVCAR-8 ovarian; OVCAR-5 ovarian; OVCAR-4 ovarian; SK-OV-3 ovarian; IGROV1 ovarian; OVCAR-3 ovarian; HS 578T breast; NCI/ADR-RES ovarian.
Test in all cases: NCI-60 one-dose screen, 48 h (100 = growth as untreated, 0 = no growth, -100 = all killed)
Holding throughout (settings): 10 µM unless noted

Compounds without any hit were thinned out: in the full panel of roughly 83,000, 20% have a hit.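 Cell lines were cultured in 96-well plates, exposed to a single compound concentration, and assessed for percent growth 48 hours later.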 A number with no mark means an inactive call. Activity calls are given as the source filed them. How the source made its calls: active means growth percent below 10; inactive means the rest.

With `Cc1cn(-c2cc(NC(=O)c3ccc(C)c(-n4cc(-c5cnc6cccnn56)nn4)c3)cc(C(F)(F)F)c2)cn1`, the growth is 64.9% in the experiment on SK-MEL-2 melanoma; 98.9% in the experiment on EKVX NSCLC; 58.2% with UO-31 renal; 111% in the experiment on TK-10 renal; 85.7% with ACHN renal; 94.7% in the experiment on CAKI-1 renal. The growth with A498 renal is 185%; in the experiment on CCRF-CEM leukemia it was 54.6%; in the experiment with MOLT-4 leukemia, 38.9%; in the experiment with SR leukemia it was 23.2%; in the experiment on RPMI-8226 leukemia it was 53.9%; with OVCAR-8 ovarian it was 92.4%. Besides, the growth was 58.3% with OVCAR-5 ovarian; 100% in the experiment with OVCAR-4 ovarian; 124% in the experiment with SK-OV-3 ovarian; 88.7% with IGROV1 ovarian; 124% in the experiment with OVCAR-3 ovarian; 108% in the experiment on HS 578T breast. Besides, in the experiment on NCI/ADR-RES ovarian, the growth is 94.5%.
`COc1ccc2c(c1)C(=O)N(C)C2C1c2c(cc3c(c2OC)OCO3)CCN1C` (stereo not drawn): the growth was 57.5% in the experiment with SK-MEL-2 melanoma; 62.6% in the experiment on EKVX NSCLC; 49.4% in the experiment with UO-31 renal; 78.6% with TK-10 renal; 46.5% in the experiment on ACHN renal; 31.6% in the experiment with CAKI-1 renal. For the same compound, the growth in the experiment on A498 renal was 91.5%; in the experiment with CCRF-CEM leukemia, 66.3%; with MOLT-4 leukemia, 46.4%; in the experiment with SR leukemia, 18.8%; in the experiment on RPMI-8226 leukemia, 73.8%; with OVCAR-5 ovarian, 67.2%. The growth is 69.4% in the experiment on OVCAR-4 ovarian; 64% in the experiment on SK-OV-3 ovarian; 43.2% in the experiment on IGROV1 ovarian; 9.03% (active) in the experiment on OVCAR-3 ovarian; 48.4% in the experiment on HS 578T breast; 27.9% in the experiment with NCI/ADR-RES ovarian.
For the compound `CC1=NN(C2=NC(=O)C(CC(=O)Nc3ccccc3C(F)(F)F)S2)C(c2ccc(N(C)C)cc2)C1` (stereo not drawn), the growth in the experiment on SK-MEL-2 melanoma was 65.2%; with EKVX NSCLC, 48.5%; in the experiment with UO-31 renal it was 41.6%; with TK-10 renal, 71.5%; in the experiment on ACHN renal, 35.8%; in the experiment with CAKI-1 renal, 71%. Besides, the growth in the experiment on A498 renal was 79.2%; in the experiment with CCRF-CEM leukemia it was 36.9%; in the experiment on MOLT-4 leukemia, 28.4%; in the experiment on SR leukemia it was 16.5%; with RPMI-8226 leukemia, 25.3%; with OVCAR-8 ovarian, 52.6%. For the same compound, the growth with OVCAR-5 ovarian is 86%; in the experiment with OVCAR-4 ovarian, 47.5%; in the experiment with SK-OV-3 ovarian it was 80.6%; in the experiment on IGROV1 ovarian, 59.2%; in the experiment on OVCAR-3 ovarian, 44.9%; in the experiment on HS 578T breast, 43.8%. Also, the growth in the experiment on NCI/ADR-RES ovarian is 62.7%.
`CN(C)c1nc(NCCNS(=O)(=O)c2ccc(C3=Nc4c(N)nc(N)nc4NC(c4ccc(C(F)(F)F)cc4)C3)cc2)nc(N2CCOCC2)n1` (stereo not drawn): the growth in the experiment with SK-MEL-2 melanoma is 21.8%; with EKVX NSCLC, 38.3%; with UO-31 renal it was 74.1%; with TK-10 renal, 68.9%; in the experiment on ACHN renal it was 77.3%; in the experiment on CAKI-1 renal it was 37.1%. The growth was 94.8% with A498 renal; 21.8% in the experiment with CCRF-CEM leukemia; -5.12% (active) in the experiment with MOLT-4 leukemia; 3.12% (active) with SR leukemia; 34.8% in the experiment on RPMI-8226 leukemia; 43.2% in the experiment with OVCAR-8 ovarian. Further, the growth was 78% with OVCAR-5 ovarian; 58% in the experiment on OVCAR-4 ovarian; 55.8% in the experiment with SK-OV-3 ovarian; 45.7% with IGROV1 ovarian; 58.2% in the experiment with OVCAR-3 ovarian; 40.7% in the experiment with HS 578T breast. Moreover, in the experiment on NCI/ADR-RES ovarian, the growth was 91.8%.
For the compound `COc1cc(C2CC(c3ccc(Cl)cc3)=Nc3c(N)nc(N)nc3N2)ccc1Oc1nc(Nc2ccc(F)cc2)nc(N(C)C)n1` (stereo not drawn), the growth in the experiment on SK-MEL-2 melanoma is 64.1%; in the experiment with EKVX NSCLC, 49.6%; in the experiment on UO-31 renal, 34.6%; in the experiment with TK-10 renal, 72.1%; in the experiment with ACHN renal, 62.3%; in the experiment with CAKI-1 renal, 35.3%. Further, the growth in the experiment with A498 renal is 59.5%; in the experiment with CCRF-CEM leukemia, 47%; in the experiment with MOLT-4 leukemia, -8.16% (active); in the experiment on SR leukemia, -47.5% (active); in the experiment on RPMI-8226 leukemia, 15%; with OVCAR-8 ovarian it was 65%. Besides, the growth in the experiment on OVCAR-5 ovarian is 96.6%; with OVCAR-4 ovarian it was 29%; in the experiment on SK-OV-3 ovarian, 79.3%; in the experiment on IGROV1 ovarian it was 34%; in the experiment on OVCAR-3 ovarian it was 65%; with HS 578T breast, 54%. Besides, the growth with NCI/ADR-RES ovarian is 41.4%.
With `CN(CCSSCCN1CCOCC1)C(=O)Oc1cc2c(c3ccccc13)[C@H](CCl)CN2C(=O)c1cc2cc(OCCCN3CCC3)ccc2[nH]1`, the growth in the experiment on SK-MEL-2 melanoma is -84.3% (active); with EKVX NSCLC it was -61.3% (active); with UO-31 renal it was -16.7% (active); in the experiment on TK-10 renal, -10.3% (active); in the experiment with ACHN renal it was -66.8% (active); in the experiment with CAKI-1 renal, -48.1% (active). Besides, the growth was -14.5% (active) with A498 renal; -41.3% (active) in the experiment with CCRF-CEM leukemia; -39.8% (active) in the experiment on MOLT-4 leukemia; -26.2% (active) in the experiment with SR leukemia; -28.5% (active) with RPMI-8226 leukemia; -36.7% (active) with OVCAR-5 ovarian. For the same compound, the growth in the experiment with OVCAR-4 ovarian was -28.7% (active); in the experiment on SK-OV-3 ovarian, -27.7% (active); in the experiment on IGROV1 ovarian it was -22.1% (active); with OVCAR-3 ovarian it was -46.7% (active); with HS 578T breast, -16.8% (active); with NCI/ADR-RES ovarian, -30.4% (active).
On to `Nc1nc(-c2ccccc2)c(N=Nc2ccc(Cl)cc2Cl)s1`, for which the growth in the experiment on SK-MEL-2 melanoma is -61.1% (active); in the experiment on EKVX NSCLC, -30.5% (active); with TK-10 renal, -13.9% (active); in the experiment with ACHN renal, -31.2% (active); in the experiment on CAKI-1 renal, -34.3% (active); with A498 renal, -16.8% (active). Besides, the growth in the experiment with CCRF-CEM leukemia was -0.55% (active); in the experiment with MOLT-4 leukemia, -24.6% (active); in the experiment with SR leukemia, -33.6% (active); with RPMI-8226 leukemia it was 7.32% (active); in the experiment on OVCAR-8 ovarian, 12.1%; with OVCAR-5 ovarian, -61.9% (active). Further, the growth in the experiment with OVCAR-4 ovarian is -2.75% (active); in the experiment with SK-OV-3 ovarian it was 7.41% (active); in the experiment with IGROV1 ovarian, -29.7% (active); in the experiment on OVCAR-3 ovarian, -70.3% (active); in the experiment with HS 578T breast it was -28.2% (active); in the experiment on NCI/ADR-RES ovarian, -57% (active).
On to `COc1ccc(-c2cc(C(=O)N=Nc3c(O)[nH]c4ccc(Cl)cc34)c3ccccc3n2)cc1OC`, for which the growth is 102% in the experiment with SK-MEL-2 melanoma; 90.1% in the experiment on EKVX NSCLC; 81.8% in the experiment on UO-31 renal; 116% in the experiment on TK-10 renal; 105% in the experiment on ACHN renal; 167% in the experiment with A498 renal. The growth in the experiment with CCRF-CEM leukemia was 112%; with MOLT-4 leukemia, 118%; in the experiment on SR leukemia it was 103%; in the experiment on RPMI-8226 leukemia it was 119%; with OVCAR-8 ovarian, 110%; with OVCAR-5 ovarian, 104%. Further, the growth was 116% in the experiment with OVCAR-4 ovarian; 154% in the experiment with SK-OV-3 ovarian; 93% in the experiment with IGROV1 ovarian; 118% with OVCAR-3 ovarian; 110% in the experiment with HS 578T breast; 98.2% with NCI/ADR-RES ovarian.
